Results on twelve molecules are retold here after the supplement of paper PMC5662767.

For this assay, the system named is Drosophila S2 cl14 SmoIP sensor cells. As to the kind of experiment: normalized SmoIP GFP fluorescence (untreated unstimulated = 0%, untreated Hh-stimulated = 100%); higher = more Smo activation sensor fluorescence. The conditions noted are these: compound concentration: 2 uM, 24 h.
Setting [1] is: stimulation: Hh conditioned medium (+Hh).
[2] abbreviates: stimulation: mock conditioned medium (-Hh).

Counter-ions that a name gives are not always drawn.
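Further: flow cytometry read-out as median GFP intensity of gated cells, compounds added 30 min before Hh-conditioned or mock medium, mock-treated cells serving as unstimulated baseline.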

With `COc1ccc2[nH]c([S+]([O-])Cc3ncc(C)c(OC)c3C)nc2c1` (configuration not stated) [Omeprazole], under setting [1], the “normalized SmoIP GFP fluorescence” value worked out at 97%.
On the same count and under the same terms, the result for `Cc1ccc(NC(=O)C2(c3ccc4c(c3)OC(F)(F)O4)CC2)nc1-c1cccc(C(=O)O)c1` reads 80%.
In the case of `O=C(N/N=C/c1ccc(O)c(O)c1)c1cc2ccccc2cc1O` [dynasore], the “normalized SmoIP GFP fluorescence” value stood at 129% under setting [1] and 1.24% under setting [2].
Take `O=c1oc2cc(O)ccc2s1` [tioxolone]: the “normalized SmoIP GFP fluorescence” value reads like this: under setting [1], 169%; under setting [2], -1.83%.
Taken in the same sequence, the figures for `NS(=O)(=O)C#Cc1ccccc1` [pifithrin-u] were 103% and -0.0369%.
The matching figures for `O=C1NC(=O)/C(=C/c2ccc(-c3ccc(F)cc3O)o2)S1`: 99.3% and 0.588%.
For `CC(C)NC[C@@H](C(=O)N1CCN(c2ncnc3c2[C@H](C)C[C@H]3O)CC1)c1ccc(Cl)cc1`, the “normalized SmoIP GFP fluorescence” value reads like this: under setting [1], 103%; under setting [2], -1.12%.
The matching figures for `CC(=O)S[C@@H]1CC2=CC(=O)CC[C@]2(C)[C@H]2CC[C@@]3(C)[C@@H](CC[C@@]34CCC(=O)O4)[C@H]12` [spironolactone]: 102% and -4.58%.
The matching figures for `COc1cc2c(cc1OC)CC(=O)N(CCCN(C)C[C@@H]1Cc3cc(OC)c(OC)cc31)CC2` [ivabradine-hcl-procoralan]: 111% and -11.2%.
Turning to `CCCCc1oc2ccccc2c1C(=O)c1cc(I)c(OCCN(CC)CC)c(I)c1` [amiodarone-hcl], the “normalized SmoIP GFP fluorescence” value runs as follows: under setting [1], 112%; under setting [2], 1.69%.
Taken in the same sequence, the figures for `CN1[C@@H]2CC[C@H]1C[C@@H](OC(c1ccccc1)c1ccccc1)C2` [benztropine-mesylate] were 113% and -0.662%.
Take `Cc1cnc(Nc2ccc(OCCN3CCCC3)cc2)nc1Nc1cccc(S(=O)(=O)NC(C)(C)C)c1`: the “normalized SmoIP GFP fluorescence” value under setting [1] came out at 173% and the “normalized SmoIP GFP fluorescence” value under setting [2] came to 8.54%.
